Test results reported in PubChem BioAssay (NCATS).
Records with an inconclusive call do not appear. Active and inactive are the calls of the source. Calls follow the shape of the dose curve; as a rule, active = well fitted curve in the direction sought with a large enough effect; inconclusive = small, poorly fitted or top-dose-only effect, or another doubt; inactive = no such curve, though single readings can be large; an effect the other way counts as inactive or inconclusive.

Tests used:
[1] = molecular target: Glutathione peroxidase 1 (Homo sapiens) (UniProt P07203); assay: Primary qHTS Assay for Inhibitors of Recombinant Selenoprotein Glutathione Peroxidase 1 (GPX1) (AID 1845191); also: nearly all actives have a fitted effect of over 65% in size; as to activity, negative = inhibition: % is scaled to controls: 0 for no effect and ±100 for the full control effect
Sequence of Glutathione peroxidase 1 (Homo sapiens) (P07203 whole entry, looked up): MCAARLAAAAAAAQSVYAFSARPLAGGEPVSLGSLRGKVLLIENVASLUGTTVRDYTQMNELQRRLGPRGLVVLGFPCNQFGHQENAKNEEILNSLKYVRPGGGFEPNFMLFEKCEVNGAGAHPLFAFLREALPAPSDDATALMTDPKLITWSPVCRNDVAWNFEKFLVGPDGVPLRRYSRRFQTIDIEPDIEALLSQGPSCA
Summary of the method: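 10 nM GPX1 + cpd, 30 min RT; start w/ 1 mM GSH, 0.5 mM cumene hydroperoxide, 0.5 mM NADPH, 100 nM GR, 0.01% BSA; buffer 50 mM Tris-HCl pH 7.5, 2 mM EDTA, 150 mM NaCl; Fl 340/450, 0 & 15 min.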

[2] = molecular target: Phospholipid hydroperoxide glutathione peroxidase GPX4 (Homo sapiens) (UniProt P36969); assay: Primary qHTS Assay for Inhibitors of Recombinant Selenoprotein Glutathione Peroxidase 4 (GPX4) (AID 1845192); also: nearly all actives have a fitted effect of over 65% in size; as to activity change, negative = inhibition: series mostly up to about 50 µM; % is scaled to controls: 0 for no effect and ±100 for the full control effect
Sequence of Phospholipid hydroperoxide glutathione peroxidase GPX4 (Homo sapiens) (P36969 whole entry, looked up): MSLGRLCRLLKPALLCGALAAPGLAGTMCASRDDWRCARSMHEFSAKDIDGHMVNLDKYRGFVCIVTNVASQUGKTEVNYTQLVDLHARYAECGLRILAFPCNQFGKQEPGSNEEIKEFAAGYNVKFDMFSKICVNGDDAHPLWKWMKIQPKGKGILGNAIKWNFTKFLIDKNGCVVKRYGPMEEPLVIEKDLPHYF
Summary of the method: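 NADPH consumption, followed by fluorescence at 340/450 nm between 0 and 15 min, reports GPX4 activity via coupled glutathione reductase (100 nM). Enzyme 200 nM was pre-exposed to compound 30 min; 0.5 mM cumene hydroperoxide and 1 mM GSH served as substrates.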

[3] = molecular target: Luciferin 4-monooxygenase (Photinus pyralis) (UniProt P08659); assay: Primary firefly luciferase (FLuc) qHTS assay for identification of artifact compounds. (AID 1845220); also: nearly all actives have a fitted effect of over 60% in size;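 as to activity change, negative = inhibition: series mostly up to about 54 µM; plate controls were DMSO vehicle for no effect and no enzyme for full effect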
Summary of the method: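 Compounds sat 15 min at room temperature with 10 uM luciferin and 10 uM ATP (pH 7.6 Tris acetate). Firefly luciferase (10 nM final) was then added, and luminescence was read 5 min later. Data normalized to no-enzyme and DMSO controls were Hill-fitted.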

[4] = Primary fluorescence-based thiol-reactive (MSTI) qHTS assay for identification of artifact compounds. (AID 1845221); also: nearly all actives have a fitted effect of over 65% in size; also: potency is read from the fitted curve at half-maximal effect;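 as to activity change, negative = thiol reactive: series mostly up to about 54 µM; thiol-reactive compounds lower the probe fluorescence signal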
Summary of the method: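 qHTS titration of compound; 4 uM MSTI, PBS pH 7.4, 2% DMSO; 1 h RT, dark; fluorescence 525/598 nm; normalized to Acetyl-MSTI and MSTI; 4-parameter Hill fit.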

[5] = system: Nanoluciferase (engineered Oplophorus gracilirostris luciferase); assay: Primary Nanoluciferase (NLuc) qHTS assay for identification of artifact compounds. (AID 1845222);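 also: series mostly up to about 54 µM; 0% = DMSO and -100% = no enzyme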
Summary of the method: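 Luminescence from secreted NLuc (filtered, 1:55-diluted S16 cell medium) read 5 min after Nano-Glo substrate; compounds preincubated 15 min, RT. Hill fits of inhibition normalized to DMSO and no-enzyme.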

C=C[C@H]1[C@H](O[C@@H]2O[C@H](CO[C@@H]3OC[C@](O)(CO)[C@H]3O)[C@@H](O)[C@H](O)[C@H]2O)OC=C2C(=O)OCC[C@H]21
inactive: Potency [1] | Potency [2] | Potency [3] | Potency [4] | Potency [5]

C=C1CC[C@@H]2[C@](C)(CC[C@H](O)[C@@]2(C)CCC=C(C)C)[C@@H]1Cc1c[nH]c2ccccc12
inactive: Potency [1] | Potency [2] | Potency [3] | Potency [4] | Potency [5]

C=CCc1ccc(O[C@@H]2O[C@H](CO)[C@@H](O)[C@H](O)[C@H]2O)c(OC)c1
active: Potency [4] 7.36 µM
inactive: Potency [1] | Potency [2] | Potency [3] | Potency [5]

CCCOc1ccn2c(C(C)=O)cc(-c3ccccc3S(C)(=O)=O)c2c1
inactive: Potency [1] | Potency [2] | Potency [3] | Potency [4] | Potency [5]

Cc1cc(Nc2ncc(Cl)c(Nc3ccccc3S(=O)(=O)C(C)C)n2)c(OC(C)C)cc1C1CCNCC1
inactive: Potency [1] | Potency [2] | Potency [3] | Potency [4] | Potency [5]

C[C@@H]1O[C@@H](O[C@H]2[C@H](O[C@H]3CC[C@@]4(C)C(CC[C@]5(C)C4CC=C4C6CC(C)(C)CC[C@]6(C(=O)O[C@@H]6O[C@H](CO[C@@H]7O[C@H](CO)[C@@H](O[C@@H]8O[C@@H](C)[C@H](O)[C@@H](O)[C@H]8O)[C@H](O)[C@H]7O)[C@@H](O)[C@H](O)[C@H]6O)CC[C@]45C)[C@]3(C)CO)OC[C@H](O)[C@@H]2O)[C@H](O)[C@H](O)[C@H]1O (stereo not given in full)
inactive: outcome [1] inactive [at 9.52 µM] | activity change, negative = inhibition [2] -7.52% [at 9.73 µM] | outcome [3] inactive [at 11.6 µM] | activity change, negative = thiol reactive [4] 181% [at 11.5 µM] | activity, negative = inhibition [5] 0.304% [at 11.6 µM]

C/C=C1\[C@H](O[C@@H]2O[C@H](CO)[C@@H](O)[C@H](O)[C@H]2O)OC=C(C(=O)OC)[C@H]1CC(=O)OC
inactive: Potency [1] | Potency [2] | Potency [3] | Potency [4] | Potency [5]

C[C@H]1C[C@H]2[C@@H]3CCC4=CC(=O)C=C[C@]4(C)[C@@]3(F)[C@@H](O)C[C@]2(C)[C@@]1(O)C(=O)COP(=O)(O)O
inactive: Potency [1] | Potency [2] | Potency [3] | Potency [4] | Potency [5]

CC1(C)CC[C@]2(C(=O)O)CC[C@]3(C)C(=CCC4[C@@]5(C)CCC(O[C@@H]6OC[C@H](O)[C@H](O)[C@H]6O[C@@H]6O[C@H](CO)[C@@H](O)[C@H](O)[C@H]6O)[C@@](C)(CO)C5CC[C@]43C)[C@@H]2C1 (stereo not given in full)
inactive: Potency [1] | Potency [2] | Potency [3] | Potency [4] | Potency [5]

CC(C)[C@@H](C)/C=C/[C@@H](C)[C@H]1CC[C@H]2C3=CC=C4C[C@@H](O)CC[C@]4(C)[C@H]3CC[C@]12C
inactive: Potency [1] | Potency [2] | Potency [3] | Potency [4] | Potency [5]

CC1=CCC2C(C)(CO)CCCC2(C)C1CC12OC1C(O)C(CO)=CC2O (stereo not given)
inactive: Potency [1] | Potency [2] | Potency [3] | Potency [4] | Potency [5]

C[C@@H]1O[C@@H](O[C@H]2[C@H](OC(=O)[C@]34CCC(C)(C)C[C@H]3C3=CCC5[C@@]6(C)C[C@H](O)[C@H](O[C@@H]7O[C@H](CO)[C@@H](O[C@@H]8O[C@H](CO)[C@@H](O)[C@H](O)[C@H]8O)[C@H](O)[C@H]7O)[C@@](C)(CO)C6[C@H](O)C[C@@]5(C)[C@]3(C)C[C@H]4O)OC[C@H](O)[C@@H]2O)[C@H](O)[C@H](O)[C@H]1O[C@@H]1OC[C@@H](O)[C@H](O[C@@H]2OC[C@](O)(CO)[C@H]2O)[C@H]1O (stereo not given in full)
inactive: activity, negative = inhibition [1] -19.6% [at 9.52 µM] | activity change, negative = inhibition [2] -11% [at 9.73 µM] | activity change, negative = inhibition [3] -27.8% [at 11.6 µM] | activity change, negative = thiol reactive [4] -12.6% [at 11.5 µM] | activity, negative = inhibition [5] 2.77% [at 11.6 µM]

CC(=O)OC[C@@]12[C@H](O)C[C@]3(C)C(=CCC4[C@@]5(C)CC[C@H](O[C@@H]6O[C@H](C(=O)O)[C@@H](O[C@@H]7O[C@H](CO)[C@@H](O)[C@H](O)[C@H]7O)[C@H](O)[C@H]6O[C@@H]6O[C@H](CO)[C@@H](O)[C@H](O)[C@H]6O)[C@](C)(CO)C5CC[C@]43C)[C@@H]1CC(C)(C)[C@@H](OC(C)=O)[C@@H]2O (stereo not given in full)
inactive: Potency [1] | Potency [2] | outcome [3] inactive [at 11.6 µM] | activity change, negative = thiol reactive [4] 182% [at 11.5 µM] | activity, negative = inhibition [5] 3.06% [at 11.6 µM]

CCS(=O)(=O)N1CCC([C@@H](C)n2c(C)c(C(=O)NCc3c(OC)cc(C)[nH]c3=O)c3ccccc32)CC1
inactive: Potency [1] | Potency [2] | Potency [3] | Potency [4] | Potency [5]

Cn1c(=O)c2nc(/C=C/c3cccc(Cl)c3)n(C)c2n(C)c1=O
inactive: Potency [1] | Potency [2] | Potency [3] | Potency [4] | Potency [5]

CC/C=C\C[C@H]1C(=O)C=C[C@@H]1CCCCCCCC(=O)O
inactive: Potency [1] | Potency [2] | Potency [3] | Potency [4] | Potency [5]

COc1cc(C)c(C(=O)O[C@H]2[C@@H](O)[C@H](n3ccc(=O)[nH]c3=O)O[C@@H]2CO)c(OC)c1
inactive: Potency [1] | Potency [2] | Potency [3] | Potency [4] | Potency [5]
